Results filed as inconclusive are left out. Calls of active or inactive are those of the source. The calls were made as follows: active = hit-call score of the fitted dose curve at least 0.9, where 1 is the maximum; inconclusive = response in the unintended direction; inactive = score below 0.9.

One may read the AC50 as the concentration at which the activity in the assay is half-maximal.

The experiment deals with Japanese medaka Retinoid X Receptor beta (RXRb), gene 100125505. The experiment can be described thus: ATG_jmRXRb_EcoTox2: Attagene TRANS-FACTORIAL EcoTox-2 HepG2 Assay for Japanese medaka Retinoid X Receptor beta (RXRb). As to the method: ATG_EcoTox2 is a cell-based, multiplexed assay created by modifying the existing Attagene TRANS-FACTORIAL system to include a panel of nuclear receptors from some or all the following species: human (Homo sapiens), african clawed frog (Xenopus laevis), rainbow trout (Oncorhynchus mykiss), japanese medaka (Oryzias latipes), and zebrafish (Danio rerio). The ECOTOX2-FACTORIAL format uses HepG2, a human liver cell line, with measurements taken at 24 hours after chemical dosing in a 24-well plate. ATG_jmRXRb_EcoTox2 is one of 29 assay components calculated in the ATG_EcoTox2 assay. It is designed to make measurements of mRNA induction, a form of inducible reporter, as detected with fluorescence intensity signals by Reverse transcription polymerase chain reaction (RT-PCR) and Capillary electrophoresis technology.The assay endpoint ATG_jmRXRb_EcoTox2 was analyzed in the positive analysis fitting direction relative to DMSO as the negative control and baseline of activity. Using a type of inducible reporter, measures of mRNA for gain-of-signal activity can be used to understand the reporter gene at the transcription factor-level as they relate to the gene RXRb. Furthermore, this assay endpoint can be referred to as a primary readout, because this assay has produced multiple assay endpoints where this one serves a reporter gene function. To generalize the intended target to other relatable targets, this assay endpoint is annotated to the nuclear receptor intended target family, where the subfamily is non-steroidal.
Human liver HepG2 cells are transiently transfected with multiple reporter transcription units (MRTUs) in 6-well plates using FuGene 6 reagent (Roche; 3 ml FuGene/1 mg DNA). The MRTU constructs are regulated by a cis-regulating element (promoter). Each RTU expresses a GAL4-UAS that regulates the transcription of a nearby target reporter gene sequence. A major difference between the CIS and TRANS system is that in CIS activities of endogenous TFs are measured, whereas the TRANS assay evaluates changes in activities of exogenous, chimeric NR-Gal4 proteins. […] At the end of 24 hour incubation, total RNA was isolated using TriZol reagent (Invitrogen). The isolated RNA is then reverse-transcribed using oligo(dT) primer and Mo-MLV reverse transcriptase (Invitrogen) with DNAse I (Ambion) treatment for 30 min. The one-tenth of the produced cDNA was amplified by PCR using Taq DNA polymerase (Invitrogen) and two reporter sequence-specific primers. The PCR products were fluorescently labeled by primer extension with 6-arboxyfluorescein (6-FAM) 5'-labeled reporter sequence-specific primer (2 min at 95 C, 20 s at 68 C and 10 min at 72 C) and these products were digested with 5U of HpaI (New England Biolabs) for 2h at 37 C. The fragments were purified using Qiaquick PCR columns (Qiagen), analyzed on an ABI 3130xL genetic analyzer (Applied Biosystems) with peak positions identified by using a set of X-rhodamine (ROX)-labeled MapMarker1000 molecular weight standards (BioVentures). The raw capillary electrophoresis data was processed using Attagraph software (Attagene).
Regarding `Cc1ccc(C)c(OCCCC(C)(C)C(=O)O)c1`, the AC50 is 50 µM (active).

Consider `CC(C)(Oc1ccc(Cl)cc1)C(=O)O`, for which the call was inactive.

Consider `CC(C)(Oc1ccc(CCNC(=O)c2ccc(Cl)cc2)cc1)C(=O)O`, for which the result was inactive.

Take `CC(c1cc2ccccc2s1)N(O)C(N)=O` (stereo not given): the call was inactive.

In the case of `C=C(c1ccc(C(=O)O)cc1)c1cc2c(cc1C)C(C)(C)CCC2(C)C`, the half-maximal activity concentration (AC50) was 0.00302 µM (active). Same read-out and setting: in the case of `Cc1cccc(Nc2cc(Cl)nc(SCC(=O)O)n2)c1C` it was 27.4 µM (active). As for `CC(C)(Oc1ccc(C2CC2(Cl)Cl)cc1)C(=O)O` (stereo not given), the compound was classed as inactive. Same read-out and setting: the result for `C[C@@H]1C[C@H]2[C@@H]3CCC4=CC(=O)C=C[C@]4(C)[C@@]3(F)[C@@H](O)C[C@]2(C)[C@@]1(O)C(=O)COP(=O)(O)O` reads “inactive”. For the compound `CN(CCOc1ccc(CC2SC(=O)NC2=O)cc1)c1ccccn1` (stereo not given), the AC50 is 12.9 µM (active).

For `Cc1nc(-c2ccc(C(F)(F)F)cc2)sc1C(=O)NCc1ccc(OC(C)(C)C(=O)O)cc1`, the call was inactive.

The values are drawn from PubChem BioAssay AID2284381 (EPA ToxCast).
